Cy5 interf NS3h = Cy5 fluorescence interference, HCV helicase counter-screen; fluorescence interference ratio at 100 µM; Cy5-dT15 DNA with NS3h; actives lie on both sides; signal over control mean, under 1 quenches; hit rate 6% among 16,000;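 active = compound fluorescence over control fluorescence at most 0.8, a quencher, or at least a set upper limit, an enhancer; inactive = ratio between 0.8 and the set upper limit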
HCV NS3h FP = hepatitis C NS3 helicase inhibition, primary screen. NS3h Cy5-dT15 DNA binding, fluorescence polarization. inhibition, % at 100 µM. hit rate 1.6% among 16,000. AID 687043;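 active = inhibition above the average over every tested compound plus 3 SD, cut at about 40% in these data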
Each line names hits and unclear results; the compound was inactive in the other large screens. Most compounds without a hit are left out; they make up all but 6.8% or so of the library.

Cc1cc([N+](=O)[O-])ccc1-c1ccc(CO)o1	none
O=C(CSc1nnc(-c2ccc(Cl)cc2Cl)o1)Nc1ccccc1	none
O=C(Nc1ccc(N2CCOCC2)cc1)c1cccc(Cl)c1Cl	Cy5 interf NS3h 0.672
N/C(=N/OC(=O)c1cccc(Br)c1)c1ccc([N+](=O)[O-])cc1	none
O=C1/C(=C/c2ccccc2[N+](=O)[O-])SC(=S)N1c1cccc(C(F)(F)F)c1	Cy5 interf NS3h 0.76
CCOC(=O)c1c(C)n(CCc2ccccc2)c2ccc(O)cc12	none
COc1ccc(N(CC(=O)NCCc2ccc(OC)c(OC)c2)S(=O)(=O)c2ccc(OC)c(OC)c2)cc1	Cy5 interf NS3h 1.2
COc1ccc(CN2CCN(Cc3ccccc3OC)CC2)c(OC)c1	none
O=C(NCc1ccccc1Cl)c1cccc(Br)c1	none
O=C(CSCC(=O)Nc1ccccc1)NCc1ccccc1	none
COCCCNC(=O)c1ccc(CN(c2ccccc2)S(C)(=O)=O)cc1	Cy5 interf NS3h 0.79
Cc1cccc(NCCC(=O)c2cccs2)c1C	Cy5 interf NS3h 0.78
CCOc1ccc(C(=O)COC(=O)c2ccccc2I)cc1	none
CC1C(C(=O)N(C=O)NC(=O)c2ccc(Cl)cc2)C2C=CC1C21CC1 (centres undefined)	none
CCOc1ccc(NC(=O)CN(c2ccc(C)c(Cl)c2)S(C)(=O)=O)cc1	none
CCOC(=O)c1ccc(NC(=O)c2cc(Cl)ccc2Cl)cc1	none
COc1cc(/C=C2\SC(=S)NC2=O)cc(Br)c1OC	none
Cc1ccc(S(=O)(=O)Nc2ccc(S(=O)(=O)NC(=O)C3CCCCC3)cc2)cc1	Cy5 interf NS3h 0.724
O=C1CSC(=S)N1/N=C\c1cccc(OCCOc2ccc(Br)cc2)c1	none
O=C(/C=C/c1ccccc1)NC(=S)Nc1ccc(NC(=O)c2cccc(Cl)c2)cc1	none
Cc1ccc(C(=O)O/N=C(/N)c2ccccn2)cc1[N+](=O)[O-]	none
Cc1ccsc1/C=C1\SC(=S)N(C(C)C)C1=O	none
COC(=O)C1=C(C)NC2=C(C(=O)CC(c3ccc(OC)c(OC)c3)C2)C1c1ccc2c(c1)OCO2 (centres undefined)	none
O=C1NC(=O)C(=Cc2ccc(OCc3ccc(F)cc3)cc2)C(=O)N1	Cy5 interf NS3h 0.7
COc1ccc(OC)c(N(CC(=O)NCCc2ccc(OC)c(OC)c2)S(=O)(=O)c2ccc(OC)c(OC)c2)c1	none
COC(=O)C(=CC(C(=O)OC)C(=O)OC)C(=O)OC	none
O=C1OC(c2ccccc2F)=N/C1=C\c1ccc(Br)cc1	none
C=CCN1C(=O)/C(=C\c2ccc(OC(=O)c3cccc(Br)c3)cc2)SC1=S	Cy5 interf NS3h 0.749
Cc1ccc(N2C(=O)CC(NC3CCN(Cc4ccccc4)CC3)C2=O)cc1 (centres undefined)	Cy5 interf NS3h 1.3
Cc1ccc(N2C(=O)CC(NCc3cccc(C(F)(F)F)c3)C2=O)cc1 (centres undefined)	Cy5 interf NS3h 1.2
Cc1ccc(C(=O)N/C(=C/c2cccnc2)c2nc3ccccc3[nH]2)cc1	Cy5 interf NS3h 0.8
Cc1ccc(C2=C/C(=C/c3ccc(-c4ccc([N+](=O)[O-])cc4)o3)C(=O)O2)cc1	none
Nc1cc[n+](CC(=O)c2ccccc2)cc1	Cy5 interf NS3h 0.773
Cc1cc([N+](=O)[O-])ccc1-c1cc2ccccc2oc1=O	Cy5 interf NS3h 0.69
O=C(Oc1cccc2ccccc12)c1ccco1	Cy5 interf NS3h 0.57
Cc1ccc(C(=O)N/C(=C\c2cccc([N+](=O)[O-])c2)C(=O)Nc2ccc(C)c(C)c2)cc1	Cy5 interf NS3h 1.2
Cc1ccc(C)c(NC(=O)c2ccc(OCC(C)C)cc2)c1	none
Cc1cccc(C(=O)Nc2cc(-c3cccc(C)c3)[nH]n2)c1	none
Cc1csc(-c2cc3ccc(OCc4c(F)c(F)c(F)c(F)c4F)cc3oc2=O)n1	none
O=C(Nc1cccc(O)c1)/C(=C/c1cccc([N+](=O)[O-])c1)NC(=O)c1ccccc1	none
O=S(=O)(c1cc(Cl)cc(Cl)c1O)c1cc(Cl)cc(Cl)c1O	Cy5 interf NS3h 0.5
COc1cc(C=C2C(=O)NC(=S)NC2=O)ccc1OCc1ccc(Cl)cc1	Cy5 interf NS3h 0.68
COc1ccc(C(=O)Nc2ccc(Cl)cc2C)cc1OC	Cy5 interf NS3h 0.78
CC1CCN(c2cccc3c2C(=O)c2ccccc2C3=O)CC1	none
O=C(Nc1ccccc1C(=O)Nc1ccccn1)c1ccco1	HCV NS3h FP 42
C=C(C)COc1ccccc1/C=C1\N=C(c2ccc(F)cc2)OC1=O	none
COc1cccc(N2C(=O)C(=O)C(=C(O)c3ccccc3)C2c2ccccc2Cl)c1 (centres undefined)	Cy5 interf NS3h 0.73
C=CCN1C(=O)/C(=C\c2ccc(OC)cc2)SC1=Nc1ccccc1	Cy5 interf NS3h 0.79
CCOc1ccc(N(CC(=O)Nc2c(C)cccc2C)S(=O)(=O)c2ccc(SC)cc2)cc1	none
CCC(CO)Nc1cc(N2CCOCC2)ccc1[N+](=O)[O-] (centres undefined)	Cy5 interf NS3h 0.73
Cc1ccc(Nc2nc(Nc3cccc([N+](=O)[O-])c3)nc(SC(=S)N3CCOCC3)n2)cc1	Cy5 interf NS3h 0.452
N/C(=N/OC(=O)c1ccc(Br)cc1)c1ccc([N+](=O)[O-])cc1	none
COC(=O)/C(=C\C(=O)c1ccccc1)Nc1ccccc1	none
O=C(NCCO)C(=O)Nc1ccccc1	none
CCOc1cc(C=C2C(=O)NC(=S)NC2=O)cc(Br)c1OCCOc1ccccc1C	none
CCOc1ccccc1NC(=O)C(=O)NCCCN1CCOCC1	none
CCOc1cc(/C=C2/SC(=O)NC2=O)ccc1OCc1ccc(Cl)cc1	none
Cc1ccc(Cc2cnc(NC(=O)c3ccc(Cl)cc3)s2)cc1	none
COC(=O)c1ccccc1-c1ccc(/C=C2\C(=O)NN(c3ccccc3)C2=O)o1	none
O=C(COc1ccc(Cl)cc1)Nc1ccc(I)cc1Cl	Cy5 interf NS3h 1.23
COC(=O)c1c(NC(=O)COc2ccc(Cl)cc2C)sc2c1CCC2	none
CCOC(=O)c1sc(NC(=O)COc2ccc(C)cc2Br)nc1C	none
CC1CCc2c(sc(NC(=O)/C=C/c3ccccc3)c2C(N)=O)C1 (centres undefined)	none
O=C(CC1SC(=O)NC1=O)Nc1ccc(C(=O)O)cc1 (centres undefined)	none
COc1cc(/C=C2/C(C)=C(C#N)c3nc(N)c(C#N)c(C)c32)c([N+](=O)[O-])cc1OC	HCV NS3h FP 47
O=C(CN1CCOCC1)N/N=C\c1cc(Br)ccc1O	none
O=C(Nc1ccc2oc(-c3cccnc3)nc2c1)c1ccncc1	none
O=C(CCCN1C(=O)c2ccccc2C1=O)Nc1ccccc1C(=O)N1CCOCC1	none
C=CCNC(=S)N1CCN(CCNC(=O)C(=O)Nc2ccc(C)cc2)CC1	none
COc1ccc(NC(=O)C(=O)NCc2ccc(C)cc2)cc1	none
COc1cc(/C=c2\sc3nc4ccccc4n3c2=O)ccc1OS(=O)(=O)c1ccccc1[N+](=O)[O-]	Cy5 interf NS3h 1.22
CC12CC3(C)CC(C)(C1)CC(C(=O)NCCO)(C2)C3	Cy5 interf NS3h 1.3
O=C(O)CCCc1nc2ccccc2[nH]1	Cy5 interf NS3h 0.73
COc1ccc(C(=O)CSc2nnc(Sc3nc4ccccc4[nH]3)o2)cc1	Cy5 interf NS3h 0.54
NS(=O)(=O)c1ccc(-c2ccc(/C=C3/C(=O)NN(c4cccc(Cl)c4)C3=O)o2)cc1	none
O=C(NCc1ccc2c(c1)OCO2)c1ccc(F)cc1	none
COc1ccc(CN2CCN(S(C)(=O)=O)CC2)cc1OCc1ccccc1	none
CN(C)c1ccc(NS(=O)(=O)c2ccc(F)cc2)cc1	none
Cn1c(/C=C/c2ccco2)nc2ccccc21	none
Cc1ccc(-c2nc3s/c(=C\c4cn(-c5ccccc5)nc4-c4ccccc4)c(=O)n3n2)cc1	none
O=C(CN1C(=O)/C(=C/c2cccc(Br)c2)SC1=S)Nc1ccccn1	none
Cc1ccc(-n2nc3ccc(NC(=O)c4ccco4)cc3n2)cc1	Cy5 interf NS3h 0.68

Screening results as filed in PubChem.
